Screening results deposited in PubChem BioAssay by National Center for Advancing Translational Sciences (NCATS).
Compounds with a hit are over-represented: about 12% of the library has one in this group of screens.
G9a inh = qHTS Assay for Inhibitors of Histone Lysine Methyltransferase G9a; Potency, µM (doses to about 102 µM), for the others: top-dose activity, negative = inhibition, hits mostly inhibitors; Histone-lysine N-methyltransferase EHMT2 (Homo sapiens), Q96KQ7; G9a H3K9 monomethylation, AlphaScreen, 2 h; actives 8.8% (n = 350,000); note: % is set by controls: 0 for no effect and ±100 for the full control effect; nearly all actives have a fitted effect of over 75% in size
Target sequence (Q96KQ7 913-1193 limits assumed): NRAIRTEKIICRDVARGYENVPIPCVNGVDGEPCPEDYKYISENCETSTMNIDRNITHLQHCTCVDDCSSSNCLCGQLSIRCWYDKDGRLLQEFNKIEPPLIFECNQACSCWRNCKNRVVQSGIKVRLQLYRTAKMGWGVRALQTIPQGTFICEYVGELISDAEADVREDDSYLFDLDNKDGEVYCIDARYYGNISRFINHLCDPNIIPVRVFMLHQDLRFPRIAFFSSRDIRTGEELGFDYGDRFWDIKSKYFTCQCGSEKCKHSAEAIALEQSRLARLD
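Using a bead-based AlphaScreen, monomethylated H3K9 product from 2 h room-temperature reactions (G9a 20 nM, peptide 500 nM, SAM 20 uM) was detected with 0.5 ug/mL rabbit anti-H3K9me1 antibody.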
HP1b chromo inh = HTS for Inhibitors of HP1-beta Chromodomain Interactions with Methylated Histone Tails; Chromobox protein homolog 1 (Homo sapiens), P83916; AlphaScreen HP1-beta / biotin-H3K9me3 peptide binding; Potency, µM (titrated, usually from 114 µM), without a hit: at the top dose activity change, negative = inhibition, usual class: inhibitors; actives 0.56% (n = 390,000); note: nearly all actives have a fitted effect of over 70% in size
Target sequence (P83916 whole entry, looked up): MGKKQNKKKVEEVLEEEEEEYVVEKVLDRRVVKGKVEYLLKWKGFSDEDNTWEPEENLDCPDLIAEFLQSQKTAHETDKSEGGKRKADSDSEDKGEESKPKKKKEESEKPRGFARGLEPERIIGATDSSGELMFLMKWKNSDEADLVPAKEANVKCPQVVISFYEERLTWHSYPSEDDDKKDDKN
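Compound inhibition of the preformed complex between 50 nM HP1-beta and 50 nM biotinylated H3K9me3 peptide was read by AlphaScreen. Buffer was PBS pH 7.4 with 0.01% Tween-20. Incubations ran 30 min at room temperature, with 10 ug/mL donor/acceptor beads.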
JMJD2A Tudor = qHTS Assay for Inhibitors of JMJD2A-Tudor Domain; Lysine-specific demethylase 4A (Homo sapiens), O75164; AID 504339, 2011; Potency, µM (titrated, usually from 114 µM), without a hit: top-dose activity change, negative = inhibition, actives largely listed as inhibitors; AlphaScreen JMJD2A-Tudor / H3K4me3 peptide binding; actives 4.4% (n = 390,000); note: % is set by controls: 0 for no effect and ±100 for the full control effect; nearly all actives have a fitted effect of over 50% in size
BAZ2B inh = qHTS Assay for Inhibitors of BAZ2B. Bromodomain adjacent to zinc finger domain protein 2B (Homo sapiens), Q9UIF8. Potency, µM (top dose mostly 114 µM), inactives show top-dose activity change, negative = inhibition, actives largely listed as inhibitors. actives 4.4% (n = 360,000). AlphaScreen BAZ2B-H3K14Ac peptide displacement; note: % is set by controls: 0 for no effect and ±100 for the full control effect; nearly all actives have a fitted effect of over 60% in size
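AlphaScreen displacement of biotin-H3(5-23)K14Ac peptide (50 nM final) from BAZ2B (50 nM final) in PBS pH 7.4, 0.01% Tween-20; complex preformed 30 min RT, then compounds (top 110 uM) 30 min RT, beads 20 min dark.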
Sfp PPTase inh = qHTS Assay for Inhibitors of Bacillus subtilis Sfp phosphopantetheinyl transferase (PPTase). 4'-phosphopantetheinyl transferase ffp (Bacillus subtilis), Q9F4F7. Biochemical Sfp PPTase activity, qHTS. Potency, µM, for inactives: largest response in the series, negative = inhibition, hits mostly inhibitors. actives 3.5% (n = 310,000);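 note: the enzyme is Sfp with the accession as filed and its product quenches rhodamine fluorescence; 0% = enzyme reaction without inhibitor and -100% = no enzyme wells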
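Fluorescence-quenching assay: 15 nM Sfp-PPTase preincubated 15 min at room temperature with compound, then 5 uM rhodamine-CoA and 12.5 uM BHQ-2-labelled YbbR peptide added. Fluorescence (ex 525/em 598 nm) read at start and after 30 min; difference gives rate.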
* hit, by the source's call; ? = inconclusive; · = not tested or not shown; [ ] = another dose, or the depositor's remark. Calls come from the whole dose curve; as a rule, active = well fitted curve in the direction sought with a large enough effect; inconclusive = small, poorly fitted or top-dose-only effect, or another doubt; inactive = no such curve, though single readings can be large; an effect the other way counts as inactive or inconclusive. Potency is the fitted concentration of half-maximal effect.

SMILES	G9a inh	HP1b chromo inh	JMJD2A Tudor	BAZ2B inh	Sfp PPTase inh
CCCOC(=O)c1ccc(NC(=O)C2CC(=O)N(c3ccc(C)cc3)C2)cc1 (stereo not given)	5%[59 µM]	38%	-10%	3%	·
COC(=O)c1ccc(NC(=O)c2nc(S(=O)(=O)Cc3cccc(C)c3)ncc2Cl)cc1	2%	14%[57 µM]	-22%	-17%	?
c1nc(NCc2ccc3c(c2)OCO3)c2cc(-c3ccoc3)ccc2n1	0%[12.7 µM]	12%	-23%	50µM*	·
CC(=O)c1nc2ccccc2n1S(=O)(=O)c1ccc(Cl)cc1	-119%	28%	-24%	56µM*	8%
COC(=O)C1=C(Nc2ccccc2NC(=O)c2ccccc2C(=O)O)CSC1	-19%	36%	-14%	?	45µM*
Cc1cc(OCC(=O)N2CCN(c3cccc(Cl)c3)CC2)c2c(C)c(C)c(=O)oc2c1	4%	52%	-22%	-11%[57.1 µM]	40µM*
O=C(O)c1cc(NCc2cc(O)ccc2O)ccc1O	3.5µM*	?	25µM*	·	?
CC(NC(=O)C1CCCN1S(=O)(=O)c1cccc2nsnc12)c1ccccc1 (stereo not given)	·	32%	-10%	2%	-1%
CCOC(=O)N1CCN(C(=O)C2CCN(C(=O)c3ccccc3C)CC2)CC1	·	7.9µM*	7.1µM*	·	·
CCN1C(=O)[C@@H]2[C@H]3C(=CC[C@H]2C1=O)C(=O)[C@H]1OC1[C@H]3O (stereo not given in full)	·	·	·	·	9%
N#CC1=C(N)C(C#N)(C#N)C(c2cccnc2)C2COCC=C12 (stereo not given)	?	64%	-9%[57.1 µM]	17%	-12%
Cc1cc(C(=O)CSc2n[nH]c(N)n2)c(C)n1-c1cccc(F)c1	?	-19%	?	50µM*	-12%
O=C(NCC1CCCO1)c1onc(CSc2ccccc2F)c1C(=O)O (stereo not given)	31%[0.501 µM]	5%	-17%	79µM*	19%
Cc1c(C(=O)NN)nn(-c2ccc(Cl)cc2)c(=O)c1C#N	45µM*	6%	-25%	-11%	7%
COc1ccc(Nc2oc(-c3ccc(COc4cccc(C)c4)o3)nc2C#N)cc1	-6%[59 µM]	31%	-13%	-8%	·
Cc1nc2c(c(C)nn2-c2ccccc2)c(C)c1CCC(=O)Nc1ccc(F)cc1	14%[59 µM]	44%	0%	-12%	·
CCOC(=O)C1CCN(C(=S)Nc2ccc(C)cc2)CC1	-19%	52%	-13%	-25%	7%
O=C(O)c1ccc(C2SCC(=O)N2Cc2ccco2)cc1 (stereo not given)	6%	37%	-1%	-15%	18%
COc1ccc(Nc2cc(C)c3cc(NC(=O)Cc4ccc(Cl)cc4)ccc3n2)cc1	-8%[59 µM]	15%	-19%	0%	·
Cc1ccc(C(C(=O)NCc2ccco2)N(C(=O)Cn2nnc3ccccc32)c2ccccc2)o1 (stereo not given)	45µM*	-19%	-34%	-8%	-13%
COc1ccccc1CNC(=O)C(=O)NCC(c1cccnc1)N1CCN(c2ccccc2)CC1 (stereo not given)	-6%[59 µM]	10%	-20%	-7%	·
Cc1ccc(NC(=O)CCCN2C(=S)NC(C)(C)CC2C)cc1 (stereo not given)	-4%	11%	-17%	-20%	26%
O=C(Nc1ccc(N2CCCCC2)cc1)c1cccnc1Cl	50µM*	27%	-24%	-31%	-9%
COC(=O)C1=C(c2ccc(OC)cc2)OC(=O)C1(C)C	68%	52%	-3%	-2%	15%
CCOc1cc(-c2nc(C)c(C(C)=O)n2O)ccc1OCC(=O)Nc1ccc(F)cc1	50µM*	25%	-13%	-4%	-3%
SMILES	G9a inh	HP1b chromo inh	JMJD2A Tudor	BAZ2B inh	Sfp PPTase inh
CCOc1ccc(CC(=O)NCCc2cnc[nH]2)cc1	-8%	3%	-10%	1%	2%
CCn1c2c(c(=O)n3ncc(C(=O)Nc4ccc(OC(F)(F)F)cc4)c13)CN(Cc1ccc(OC)cc1)CC2	13µM*	22%[57 µM]	-11%	-5%	·
CCC(C)NCCOCCOc1ccc(C)cc1OC (stereo not given)	11µM*	?	20µM*	?	-30%
COc1cc(/C=N/O)cc(Cl)c1OC	-4%[59 µM]	5%	-2%[57.1 µM]	2%	6%
CC(=O)OC1CC2C(C)(C)C(=O)[C@@H]3OC3[C@@]2(C)C2CC[C@]3(C)C(=CC(=O)OC3c3ccoc3)[C@]12C (stereo not given in full)	·	·	·	·	3%
CCCS(=O)(=O)N1CCN(Cc2ccco2)CC1	14µM*	?	?	50µM*	?
O=C(c1ccc2ccccc2c1)N1CCN(Cc2ccccc2)CC1	-2%	-2%	-9%	-8%	4%
Cc1cccc(N2CCn3c2nc2c3c(=O)n(CCCc3ccccc3)c(=O)n2C)c1	-41%[59 µM]	8%	-36%	?	·
COC(=O)c1ccc(C(NC(=O)OCc2ccccc2)/C(=C/[C@@H](C)C(=O)NCCF)c2cccnc2)cc1 (stereo not given in full)	·	·	·	·	14%
CC1(c2ccccc2)NC(=O)N(CC(=O)Nc2nc(-c3ccccn3)cs2)C1=O (stereo not given)	-43%[2.33 µM]	-10%	45µM*	50µM*	·
O=C(O)Cc1ccc(NC2(c3ccccc3)C(=O)c3ccccc3C2=O)cc1	-13%[59 µM]	17%	3%	7%[57.1 µM]	·
c1cc(OCCCN2CCCCC2)ccc1CN1CCCCC1	6%	15%	-10%	-16%	5%
CCc1nc(Nc2ccccc2O)c2oc3ccccc3c2n1	?	18%	?	79µM*	-18%
O=C(Nc1cccc(C(F)(F)F)c1)N1CC2CCCN2c2ccccc21 (stereo not given)	?	?	50µM*	28µM*	·
COCC(C)NCc1cccc(C)c1 (stereo not given)	8%[0.501 µM]	53%	1%	-10%	21%
COc1ccccc1NC(=O)c1nc[nH]c1C(=O)Nc1ccccc1OC	11µM*	?	-11%	?	56µM*
CCC(=O)OC1=C(C(C)=O)N(Cc2ccccc2)S(=O)(=O)c2ccccc21	?	28%	50µM*	-30%	·
CC1(C)Cc2c(sc3c2C(=O)N(c2ccccc2)C2=NCCN23)CS1	-5%[0.501 µM]	28%	-18%	?	89µM*
COc1cc(/C=C/C(=O)O)ccc1O	-39%[2.33 µM]	28%	-9%	·	6%
O=C(O)/C(CC(=O)c1ccc(Cl)cc1)=N/Nc1ccc([N+](=O)[O-])cc1[N+](=O)[O-]	-4%[2.33 µM]	-38%	40µM*	40µM*	2%
COc1ccc2c(=O)c3c(=O)n(-c4ccc(C)cc4)c(-c4ccccc4)nc3oc2c1	10%	·	·	-3%	16%
Cc1ccc(Cl)cc1N1CCN(C(=O)c2ccc3c(c2)N(Cc2ccccc2F)C(=O)c2ccccc2S3(=O)=O)CC1	-22%[59 µM]	29%	-10%	-22%	·
O=S(=O)(c1ccccc1S(=O)(=O)N1CCCCC1)N1CCCCC1	5%	15%	0%	3%	12%
CCCCn1c(=O)nc2n(-c3ccc(Br)cc3)c3ccccc3cc-2c1=O	8%[59 µM]	4%	2%	2%	·
CCCn1c(CCC(=O)O)ccc1-c1ccccc1	5%[59 µM]	?	35µM*	-1%	-26%
